Assay results taken from PubChem BioAssay (NCATS).
Inconclusive results are not listed. Entries that show only a call come without a potency. Calls of active or inactive are those of the source. Unless noted, the call rests on the fitted dose curve; in most records, active means well fitted curve in the direction sought with a large enough effect; inconclusive means small, poorly fitted or top-dose-only effect, or another doubt; inactive means no such curve, though single readings can be large; an effect the other way counts as inactive or inconclusive.

What was measured:
[1] = target: T1, Hexokinase-4 (Homo sapiens) + Glucokinase regulatory protein (Homo sapiens) (UniProt P35557+Q14397); assay: qHTS assay for inhibitors of recombinant human GCK-GKRP interaction: ADP-Glo assay (AID 743206)
Outline: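 GST-GCK and FLAG-GKRP (15 nM each in the dispensed mix, with 2 uM S6P) react with 0.4 mM ATP and 5 mM glucose (final) in Hepes pH 7.6 for 60 min at room temperature. ADP is measured by ADP-Glo luminescence.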

[2] = target: T1, Hexokinase-4 (Homo sapiens) + Glucokinase regulatory protein (Homo sapiens); assay: qHTS assay for inhibitors of recombinant human GCK-GKRP interaction: HTRF assay (AID 743207)
Outline: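 Titration screening format: recombinant GST-GCK and FLAG-GKRP at 5 nM, S6P at 2 uM, labelled anti-tag antibodies, 60 min at RT, dual-wavelength HTRF readout.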

[3] = qHTS Assay for Identifying Gametocytocidal Compounds (AID 743244);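 further: actives lower the fluorescent signal which means gametocytes are killed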; conditions: P. falciparum 3D7 stage III-V gametocytes, alamarBlue, 72 h; max response: stronger effect = lower value
Outline: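 P. falciparum 3D7 stage III–V gametocytes (20,000 cells/well) were exposed to compounds for 72 h at 37 °C, 5% CO2. AlamarBlue was then added for 24 h; decreased resorufin fluorescence (Ex 525/Em 598 nm) indicated loss of viability.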

[4] = target: Atrial natriuretic peptide receptor 1 (Homo sapiens) (UniProt P16066); assay: Natriuretic polypeptide receptor (hNpr1) antagonism - Pilot screen (AID 1347049; calls by dose curve;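 further: agonist-evoked cGMP luminescence read 20 min after hNppA addition; series mostly up to about 58 µM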)
Outline: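 Readout is cGMP-driven firefly luciferase luminescence in HEK293 cells carrying hNpr1 and a PDE5-domain GloSensor, read before and 20 min after 0.1 nM hNppA stimulation. Cells had 2% substrate reagent for 2 h and test compound for 30 min.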

[5] = target: Atrial natriuretic peptide receptor 2 (Homo sapiens) (UniProt P20594); assay: Natriuretic polypeptide receptor (hNpr2) antagonism - Pilot subtype selectivity assay (AID 1347050; calls by dose curve)
Outline: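 Pilot selectivity screen against hNpr2: HEK293 cGMP-sensor cells are treated with LOPAC1280 compounds, then with hNppC peptide at 1 nM final. The cGMP-driven luminescence change over 20 min at room temperature is the read-out.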

[6] = NS1 protein of Zika virus - qHTS assay to identify small molecule inhibitors in human HEK 293 cells (AID 1347053); further: series mostly up to about 46 µM; nearly all actives have a fitted effect of over 55% in size
Outline: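 HEK 293 cells, seeded 20 h at 37 C, were pretreated with compound 1 h, then infected with ZIKV MR766 (MOI = 0.5) for 24 h. NS1 was read by TR-FRET with two anti-NS1 antibodies, normalized to uninfected and infected wells.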

[7] = target: T2, Tyrosine-protein phosphatase non-receptor type substrate 1 (Homo sapiens) + Leukocyte surface antigen CD47 (Homo sapiens) (UniProt P78324+Q08722); assay: CD47-SIRPalpha protein protein interaction - LANCE assay qHTS validation (AID 1347057; active means well fitted curve in the direction sought with a large enough effect in the signal ratio, with a control signal flat, not every such curve was filed as active; the % refers to the signal ratio; further: series mostly up to about 38 µM)
Outline: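 First, His-tagged CD47 and Eu-labelled anti-His antibody met the compound for 30 min; next, site-specifically biotinylated SIRPalpha was added for 30 min; finally streptavidin-APC was added before reading the TR-FRET ratio.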

[8] = target: T2, Tyrosine-protein phosphatase non-receptor type substrate 1 (Homo sapiens) + Leukocyte surface antigen CD47 (Homo sapiens); assay: CD47-SIRPalpha protein protein interaction - Alpha assay qHTS validation (AID 1347059);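 further: bead proximity luminescence from CD47 binding SIRPalpha after compound preincubation with SIRPalpha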
Outline: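 Binding is measured by AlphaScreen proximity: Ni-NTA acceptor beads capture His-CD47, streptavidin donor beads capture biotin-SIRPalpha. Each of three additions (SIRPalpha with compound, CD47, beads) incubates 30 min at room temperature protected from light.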

[9] = target: Parathyroid hormone/parathyroid hormone-related peptide receptor (Homo sapiens) (UniProt Q03431); assay: qHTS for PTHR1 Agonists: Optimization Screen against the NCGC LOPAC library (AID 1347079);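 further: GloSensor cAMP luminescence in HEK-293 GP2 cells expressing human PTHR1 with IBMX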
Outline: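 Agonist readout: GloSensor cAMP luminescence, read after 15 min at room temperature. HEK-293-derived GP2 line carries PTHR1; compounds tested as a titration for 1 hr at 37C in presence of IBMX. M-PTH (1-15) served as control.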

[10] = tested on: Zika virus NS2B-NS3 protease (unlinked); assay: Optimization of GU AMC qHTS for Zika virus inhibitors: Unlinked NS2B-NS3 protease assay (AID 1347151); further: potency means the concentration at half of the fitted maximal effect; nearly all actives have a fitted effect of over 80% in size
Outline: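 In this qHTS, compounds acted on 25 nM unlinked Zika NS2B–NS3 in pH 8.0 Tris/Tween buffer. Cleavage of an AMC peptide ran 15 min at room temperature, to about 20% conversion.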

[11] = target: Lysine-specific demethylase 5B (Homo sapiens) (UniProt Q9UGL1); assay: Optimization screen for KDM5B Histone Demethylases FDH coupled qHTS against the LOPAC library (AID 1347166)
Outline: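 KDM5BDeltaAP (200nM final) preincubated 10 min with compound, then 12.5uM H3K4Me3, 25uM a-ketoglutarate, ascorbate, Fe(II), NAD+ and FDH added; 50mM HEPES pH 7.5, 0.01% Tween-20. NADH fluorescence (340/450 nm) change over 30 min, room temperature.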

[12] = qHTS to identify inhibitors of the type 1 interferon - major histocompatibility complex class I in skeletal muscle: primary screen against the NCATS LOPAC collection (AID 1347405);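 further: lytic HiBiT luminescence reporting HLA-B protein level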
Outline: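 Luminescence from HiBiT fused to endogenous HLA-B in CRISPR-engineered human myoblasts served as the read-out. Cells received 4.0 ng/ml IFN-beta plus compound (seven concentrations, 1:4.3 steps, highest 46 uM final) for 24 hrs before lytic detection.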

[13] = qHTS for inhibitors of adenylyl cyclases using a fission yeast platform: a pilot screen against the NCATS LOPAC library (AID 1347410)
Outline: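 Inhibition of GNAS-stimulated AC9 activity in S. pombe was inferred from derepression of a PKA-repressed fbp1-GFP reporter, measured as cytometric fluorescence after 18 h at 30C with compounds at up to 57 µM.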

[14] = Validation qHTS assay for inhibitors of Activation Induced Cytidine Deaminase (AID): UDG Counterscreen signal (AID 1347427)
Outline: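 Counterscreen read of UDG activity (2 U/mL, 4/3x) in the FRET deamination format with AID (1 uM, 4/3x), DJC20/DJC23 substrates (250 nM, 4x), 4 h at room temperature. NaOH stop, fluorescence at 560 ex/665 em.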

[15] = target: Single-stranded DNA cytosine deaminase (Homo sapiens) (UniProt Q9GZX7); assay: Validation qHTS assay for inhibitors of Activation Induced Cytidine Deaminase (AID): AID signal (AID 1347429)
Outline: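 Fluorescence at 540 nm excitation and 590 nm emission reports ssDNA cytosine deamination by AID, with UDG in the same well. Compound-treated reactions ran 4 hr at room temperature with DJC20/DJC23 substrate, followed by 30 min NaOH treatment.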

[16] = Primary qHTS for inhibitors of La Crosse Virus (LACV) - induced cell death in SH-SY5Y cells (AID 1508616);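 further: top concentration of the series differs between compounds; higher means more rescue of cells from virus-induced death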
Outline: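 Protection against LACV-induced cell death is scored in SH-SY5Y cells exposed to compounds and virus (0.01 MOI) for 6 days. Data normalized to virus-infected DMSO wells and virus-free DMSO wells.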

[17] = Primary qHTS for small molecule stabilizers of the endoplasmic reticulum resident proteome: Secreted ER Calcium Modulated Protein (SERCaMP) assay (AID 1508630)
Outline: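 GLuc-SERCaMP-expressing SH-SY5Y cells, pretreated 16 h with compound, are challenged with thapsigargin to empty ER calcium stores; after 4 h, coelenterazine is added directly to the medium and luminescence is imaged.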

Papain (Carica papaya) = Papain (Carica papaya) (UniProt P00784); assay: Primary qHTS assay for inhibitors of the protease papain (AID 1645873);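 further: papain turnover of Z-FR-AMC read as the AMC fluorescence gain over 10 min; series mostly up to about 50 µM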
[18] = Primary qHTS for inhibitors of nuclear receptor binding SET domain protein 2 (NSD2) in an isogenic RCH-ACV NSD2 p.E1099K mutant (9B) (AID 1645876); further: nearly all actives have a fitted effect of over 70% in size
[19] = target: Metallo-beta-lactamase type 2 (Klebsiella pneumoniae) (UniProt C7C422); assay: qHTS to identify inhibitors of the New Delhi Metallo-beta-lactamase (NDM): assay validation screen against the NCATS LOPAC Collection (AID 1794843);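 further: nitrocefin turnover by NDM-1 measured as 485 nm absorbance at plateau; series mostly up to about 38 µM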
Outline: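 NDM-1 at 2 nM final in 50 mM HEPES pH 7.0 with 1 uM ZnSO4 and 0.01% Tween20 was preincubated with library compounds in DMSO. Nitrocefin (50 uM stock) was then added, and absorbance at 485 nm was read at the kinetic plateau.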

[20] = target: Glutathione peroxidase 1 (Homo sapiens) (UniProt P07203); assay: Primary qHTS Assay for Inhibitors of Recombinant Selenoprotein Glutathione Peroxidase 1 (GPX1) (AID 1845191); further: nearly all actives have a fitted effect of over 65% in size
Outline: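 10 nM GPX1 + cpd, 30 min RT; start w/ 1 mM GSH, 0.5 mM cumene hydroperoxide, 0.5 mM NADPH, 100 nM GR, 0.01% BSA; buffer 50 mM Tris-HCl pH 7.5, 2 mM EDTA, 150 mM NaCl; Fl 340/450, 0 & 15 min.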

[21] = target: Phospholipid hydroperoxide glutathione peroxidase GPX4 (Homo sapiens) (UniProt P36969); assay: Primary qHTS Assay for Inhibitors of Recombinant Selenoprotein Glutathione Peroxidase 4 (GPX4) (AID 1845192); conditions: outcome: dose series up to 50 µM unless noted; further: series mostly up to about 50 µM; nearly all actives have a fitted effect of over 65% in size
Outline: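 NADPH consumption, followed by fluorescence at 340/450 nm between 0 and 15 min, reports GPX4 activity via coupled glutathione reductase (100 nM). Enzyme 200 nM was pre-exposed to compound 30 min; 0.5 mM cumene hydroperoxide and 1 mM GSH served as substrates.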

[22] = qHTS drug screen for cell cycle checkpoint inhibitors in PARPi-resistant BRCA-mutant ovarian cancer cell lines. (AID 1963452; calls by dose curve); conditions: PEO1/OlaR viability, CellTiter-Glo luminescence, 96 h, stronger effect = lower value
Outline: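 PEO1, PEO4 and PEO1/OlaR ovarian cancer cells, 600 per well, exposed 96 h at 37C to a dilution series. Viability read by CellTiter-Glo luminescence, normalized to DMSO and empty wells; activity summarized as Z-AUC.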

T2 sequence (P78324 whole entry, looked up): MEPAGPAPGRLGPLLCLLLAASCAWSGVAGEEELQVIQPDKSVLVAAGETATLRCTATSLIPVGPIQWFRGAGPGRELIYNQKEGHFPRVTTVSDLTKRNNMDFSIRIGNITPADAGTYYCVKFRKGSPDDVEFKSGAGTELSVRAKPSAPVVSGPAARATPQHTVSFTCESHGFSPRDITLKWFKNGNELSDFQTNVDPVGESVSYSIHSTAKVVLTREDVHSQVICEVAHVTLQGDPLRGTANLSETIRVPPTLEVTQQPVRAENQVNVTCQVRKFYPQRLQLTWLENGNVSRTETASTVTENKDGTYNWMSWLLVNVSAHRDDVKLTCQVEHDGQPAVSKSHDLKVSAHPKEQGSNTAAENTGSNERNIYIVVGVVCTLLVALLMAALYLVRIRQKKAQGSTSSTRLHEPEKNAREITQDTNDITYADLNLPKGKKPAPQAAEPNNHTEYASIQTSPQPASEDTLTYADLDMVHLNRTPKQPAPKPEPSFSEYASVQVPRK
T2 sequence (Q08722 whole entry, looked up): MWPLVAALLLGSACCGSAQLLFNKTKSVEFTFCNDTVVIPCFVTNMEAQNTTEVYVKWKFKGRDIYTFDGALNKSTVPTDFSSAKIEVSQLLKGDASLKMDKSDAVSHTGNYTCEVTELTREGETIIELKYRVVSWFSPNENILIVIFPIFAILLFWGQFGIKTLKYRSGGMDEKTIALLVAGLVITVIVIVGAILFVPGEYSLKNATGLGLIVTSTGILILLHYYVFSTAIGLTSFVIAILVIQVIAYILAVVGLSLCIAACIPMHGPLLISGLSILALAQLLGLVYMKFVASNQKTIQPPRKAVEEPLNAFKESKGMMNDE
T1 sequence (P35557 whole entry, looked up): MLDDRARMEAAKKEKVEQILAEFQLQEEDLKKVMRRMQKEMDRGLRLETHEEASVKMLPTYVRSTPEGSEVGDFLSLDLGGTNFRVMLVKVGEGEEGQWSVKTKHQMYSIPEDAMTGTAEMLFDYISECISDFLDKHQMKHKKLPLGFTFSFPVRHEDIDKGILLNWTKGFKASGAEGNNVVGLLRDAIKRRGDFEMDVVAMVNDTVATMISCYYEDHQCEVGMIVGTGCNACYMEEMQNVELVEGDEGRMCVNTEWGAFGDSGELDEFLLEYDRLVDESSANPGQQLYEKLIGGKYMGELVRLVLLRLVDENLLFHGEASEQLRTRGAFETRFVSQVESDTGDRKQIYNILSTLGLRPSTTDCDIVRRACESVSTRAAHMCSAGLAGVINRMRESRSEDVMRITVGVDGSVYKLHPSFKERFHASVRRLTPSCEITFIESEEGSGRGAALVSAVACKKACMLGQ
T1 sequence (Q14397 whole entry, looked up): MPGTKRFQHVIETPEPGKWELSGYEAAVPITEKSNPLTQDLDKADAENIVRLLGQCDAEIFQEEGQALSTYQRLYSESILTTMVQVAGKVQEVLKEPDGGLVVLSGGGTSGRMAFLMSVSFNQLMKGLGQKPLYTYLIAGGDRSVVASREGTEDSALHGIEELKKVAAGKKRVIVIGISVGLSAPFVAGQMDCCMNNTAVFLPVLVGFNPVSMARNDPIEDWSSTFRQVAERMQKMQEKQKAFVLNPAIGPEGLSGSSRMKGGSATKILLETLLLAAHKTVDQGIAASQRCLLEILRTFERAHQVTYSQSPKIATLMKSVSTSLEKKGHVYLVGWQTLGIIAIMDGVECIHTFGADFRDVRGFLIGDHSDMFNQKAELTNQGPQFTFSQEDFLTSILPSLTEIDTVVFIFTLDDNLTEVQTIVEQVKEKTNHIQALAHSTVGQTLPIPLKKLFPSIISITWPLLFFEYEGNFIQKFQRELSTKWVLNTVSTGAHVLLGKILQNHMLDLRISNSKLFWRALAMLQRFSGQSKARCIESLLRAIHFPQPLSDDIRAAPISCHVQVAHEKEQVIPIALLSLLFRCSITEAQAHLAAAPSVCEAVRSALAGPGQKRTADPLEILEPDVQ
Sequence of Glutathione peroxidase 1 (Homo sapiens) (P07203 whole entry, looked up): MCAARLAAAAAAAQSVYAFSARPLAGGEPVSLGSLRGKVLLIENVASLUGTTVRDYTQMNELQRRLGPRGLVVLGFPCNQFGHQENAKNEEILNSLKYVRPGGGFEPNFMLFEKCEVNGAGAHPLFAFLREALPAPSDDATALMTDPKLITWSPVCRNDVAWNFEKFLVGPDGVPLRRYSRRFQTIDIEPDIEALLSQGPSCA
Sequence of Lysine-specific demethylase 5B (Homo sapiens) (Q9UGL1 whole entry, looked up): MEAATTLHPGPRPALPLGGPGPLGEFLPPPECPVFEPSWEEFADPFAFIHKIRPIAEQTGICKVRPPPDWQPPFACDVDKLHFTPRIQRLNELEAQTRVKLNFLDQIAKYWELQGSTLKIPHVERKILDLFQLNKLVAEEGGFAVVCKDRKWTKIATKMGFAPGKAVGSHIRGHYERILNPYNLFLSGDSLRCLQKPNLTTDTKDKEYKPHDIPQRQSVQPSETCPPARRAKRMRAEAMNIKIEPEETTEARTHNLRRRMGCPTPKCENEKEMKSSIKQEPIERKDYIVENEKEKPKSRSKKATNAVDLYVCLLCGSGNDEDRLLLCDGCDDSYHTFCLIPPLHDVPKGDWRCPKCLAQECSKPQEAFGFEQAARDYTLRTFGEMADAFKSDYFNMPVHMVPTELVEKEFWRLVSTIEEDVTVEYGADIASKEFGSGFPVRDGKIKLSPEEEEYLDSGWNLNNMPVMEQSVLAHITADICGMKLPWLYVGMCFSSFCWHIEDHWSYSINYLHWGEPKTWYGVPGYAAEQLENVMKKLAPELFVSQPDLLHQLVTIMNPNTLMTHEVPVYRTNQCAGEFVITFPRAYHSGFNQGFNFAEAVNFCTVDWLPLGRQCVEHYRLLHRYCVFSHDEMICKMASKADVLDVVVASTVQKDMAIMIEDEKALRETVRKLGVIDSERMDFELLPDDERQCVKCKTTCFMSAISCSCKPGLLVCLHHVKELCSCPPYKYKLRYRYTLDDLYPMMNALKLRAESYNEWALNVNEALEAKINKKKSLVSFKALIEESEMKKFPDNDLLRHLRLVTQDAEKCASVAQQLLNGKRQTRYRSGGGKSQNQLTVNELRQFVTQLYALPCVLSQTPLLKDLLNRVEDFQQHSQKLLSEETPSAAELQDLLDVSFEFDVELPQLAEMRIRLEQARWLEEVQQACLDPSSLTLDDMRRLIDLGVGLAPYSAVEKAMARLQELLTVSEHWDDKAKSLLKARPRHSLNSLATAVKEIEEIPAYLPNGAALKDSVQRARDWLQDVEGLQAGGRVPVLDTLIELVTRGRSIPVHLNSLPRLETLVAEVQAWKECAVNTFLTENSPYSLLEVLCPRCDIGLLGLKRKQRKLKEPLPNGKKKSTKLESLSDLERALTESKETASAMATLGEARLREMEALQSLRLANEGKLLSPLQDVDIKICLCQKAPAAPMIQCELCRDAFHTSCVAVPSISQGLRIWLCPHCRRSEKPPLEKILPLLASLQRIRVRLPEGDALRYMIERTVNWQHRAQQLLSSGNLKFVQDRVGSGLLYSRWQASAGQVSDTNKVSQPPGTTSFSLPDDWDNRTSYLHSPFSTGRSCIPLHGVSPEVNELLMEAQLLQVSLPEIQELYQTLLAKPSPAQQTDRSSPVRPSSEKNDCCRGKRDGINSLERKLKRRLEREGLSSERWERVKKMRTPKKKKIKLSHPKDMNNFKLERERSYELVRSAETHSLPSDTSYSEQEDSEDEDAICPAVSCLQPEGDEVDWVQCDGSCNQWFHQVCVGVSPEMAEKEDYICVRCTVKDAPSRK
Sequence of Papain (Carica papaya) (P00784 whole entry, looked up, the tested form may be a part): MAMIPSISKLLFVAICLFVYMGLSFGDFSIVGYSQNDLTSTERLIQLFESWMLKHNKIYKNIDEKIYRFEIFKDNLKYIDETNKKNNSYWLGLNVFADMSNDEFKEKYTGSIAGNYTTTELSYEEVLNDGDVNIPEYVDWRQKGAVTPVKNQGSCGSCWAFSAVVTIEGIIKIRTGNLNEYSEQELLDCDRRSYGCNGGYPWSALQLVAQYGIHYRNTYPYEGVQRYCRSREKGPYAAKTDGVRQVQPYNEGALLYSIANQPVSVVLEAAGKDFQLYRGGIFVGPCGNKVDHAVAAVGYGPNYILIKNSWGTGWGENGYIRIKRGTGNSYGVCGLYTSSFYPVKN
Sequence of Parathyroid hormone/parathyroid hormone-related peptide receptor (Homo sapiens) (Q03431 whole entry, looked up): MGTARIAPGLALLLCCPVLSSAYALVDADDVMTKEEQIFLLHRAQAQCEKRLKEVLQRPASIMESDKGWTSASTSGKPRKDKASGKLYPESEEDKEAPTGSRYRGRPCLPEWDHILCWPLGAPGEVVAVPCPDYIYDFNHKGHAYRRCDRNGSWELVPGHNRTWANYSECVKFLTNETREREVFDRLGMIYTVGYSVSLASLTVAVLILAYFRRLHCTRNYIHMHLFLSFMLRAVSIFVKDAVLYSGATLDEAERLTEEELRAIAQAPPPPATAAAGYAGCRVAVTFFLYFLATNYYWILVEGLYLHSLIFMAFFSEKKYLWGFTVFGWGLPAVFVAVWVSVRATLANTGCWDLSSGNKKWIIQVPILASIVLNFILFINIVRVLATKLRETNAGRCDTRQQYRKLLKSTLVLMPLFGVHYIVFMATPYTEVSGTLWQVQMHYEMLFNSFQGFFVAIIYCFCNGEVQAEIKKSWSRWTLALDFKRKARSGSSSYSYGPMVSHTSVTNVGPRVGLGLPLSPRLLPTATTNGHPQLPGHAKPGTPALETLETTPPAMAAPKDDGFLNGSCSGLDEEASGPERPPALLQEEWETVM
Sequence of Single-stranded DNA cytosine deaminase (Homo sapiens) (Q9GZX7 whole entry, looked up): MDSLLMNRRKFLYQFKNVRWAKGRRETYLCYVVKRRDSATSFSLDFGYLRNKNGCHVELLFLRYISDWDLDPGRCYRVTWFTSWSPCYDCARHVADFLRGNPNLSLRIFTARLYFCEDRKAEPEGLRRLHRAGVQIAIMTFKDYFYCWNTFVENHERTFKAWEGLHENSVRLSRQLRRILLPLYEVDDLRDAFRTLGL
Sequence of Phospholipid hydroperoxide glutathione peroxidase GPX4 (Homo sapiens) (P36969 whole entry, looked up): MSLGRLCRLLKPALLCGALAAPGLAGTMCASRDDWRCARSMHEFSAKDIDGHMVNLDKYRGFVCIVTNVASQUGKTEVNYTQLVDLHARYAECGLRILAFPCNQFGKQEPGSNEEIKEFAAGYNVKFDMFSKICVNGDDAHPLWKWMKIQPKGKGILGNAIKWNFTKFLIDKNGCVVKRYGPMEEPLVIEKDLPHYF

## CCc1ccc(/C=C2/SC(=S)NC2=O)cc1
[1]
  outcome: inactive
[2]
  outcome: inactive
[3]
  max response: 30.7% (inactive)
[4]
  Potency: inactive
[5]
  Potency: inactive
[6]
  outcome: inactive
[7]
  outcome: inactive
[8]
  Potency: inactive
[9]
  outcome: inactive
[10]
  Potency: 23.8 µM (active)
[11]
  outcome: inactive
[12]
  Potency: inactive
[13]
  outcome: inactive
[14]
  outcome: inactive
[15]
  Potency: inactive
[16]
  outcome: inactive
[17]
  Potency: inactive
Papain (Carica papaya)
  Potency: inactive
[18]
  Potency: inactive
[19]
  Potency: inactive
[20]
  Potency: inactive
[21]
  Potency: inactive
[22]
  Z-AUC: 0.0868 (inactive)
[22]; measured here: PEO1 parental Z-AUC
  Z-AUC: 0.677
[22]; measured here: PEO4 Z-AUC
  Z-AUC: 0.763
